High-throughput results: PubChem, The Scripps Research Institute Molecular Screening Center
Compounds with a hit are over-represented: about 3.4% of the library has one in this group of screens.
FBW7 activator: human FBW7 E3 ligase activation, primary screen; Q969H0; AlphaScreen FBW7–phospho-cyclin E peptide binding, activator screen; normalized activity (activation), % at 26.1 µM; hit rate 0.13% among 650,000; AID 1259310; in the data active means normalized activity above about 1.9%;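 further: purified mutant Fbw7 with reduced substrate affinity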
MITF inh: inhibitors of human MITF. O75030. AlphaScreen MITF homodimerization, bead proximity signal. inhibition, % at 2.6 µM. hit rate 0.91% among 650,000. AID 1259374; in the data active means inhibition above about 50%;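 further: 0% = vehicle wells with protein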
Target sequence (O75030 whole entry, looked up): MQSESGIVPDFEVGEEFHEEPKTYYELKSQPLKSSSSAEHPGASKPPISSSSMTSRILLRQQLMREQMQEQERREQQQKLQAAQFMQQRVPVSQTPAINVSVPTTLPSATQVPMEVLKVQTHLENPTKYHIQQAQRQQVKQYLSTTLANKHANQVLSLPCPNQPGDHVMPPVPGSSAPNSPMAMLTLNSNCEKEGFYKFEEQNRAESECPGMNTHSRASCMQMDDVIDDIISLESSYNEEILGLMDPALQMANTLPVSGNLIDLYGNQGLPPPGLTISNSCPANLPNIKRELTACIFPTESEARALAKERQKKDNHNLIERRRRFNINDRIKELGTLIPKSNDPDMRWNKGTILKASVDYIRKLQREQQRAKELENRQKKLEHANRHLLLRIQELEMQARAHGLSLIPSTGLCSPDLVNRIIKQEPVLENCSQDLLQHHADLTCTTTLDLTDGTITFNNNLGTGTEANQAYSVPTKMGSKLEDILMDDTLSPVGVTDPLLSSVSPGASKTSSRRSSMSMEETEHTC
GPR151 activ: activates the human receptor GPR151; AID 1508602; Q8TDV0; hit rate 1% among 650,000; PathHunter beta-arrestin GPR151 cells, luminescence; activation, % at 11.2 µM; in the data active means activation above about 4.9%;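 further: 0% = median of compound wells and 100% = cells with positive control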
TEAD-YAP block: TEAD-YAP interaction inhibition. inhibition, % at 9.12 µM. AID 1259422. hit rate 1.4% among 640,000. HEK-TIYL cells, TEAD-Gal4/YAP UAS-luciferase luminescence; in the data active means inhibition above about 32%;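 further: 0% = median of test compound wells and 100% = reference inhibitor wells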
GPR151 conf act: confirmation of human GPR151 activators; shares compounds with GPR151 activ; GPR151 PathHunter beta-arrestin cells, luminescence, 90 min; % of EA-reagent control over plate median; activation, % at 11.2 µM; 6,700 tested, under 10 active;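 active means mean percent activation across replicates above the confirmation screen cutoff of 4.91%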
GPR119 counter: GPR119 activation, counter-screen for GPR151 activators; hit rate 0.3% among 6,700; activation, % at 11.2 µM; AID 1508611; shares compounds with GPR151 activ; GPR119 PathHunter beta-arrestin cells, luminescence, 90 min; 0 = compound-well median, 100 = enzyme-acceptor control;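 active means mean percent activation in the counterscreen above 29.09%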;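 further: counterscreen on off-target GPR119 to flag nonselective hits from the GPR151 activator screen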
* hit, by the source's call; x = no result shown; ! = repeats disagree.

SMILES	FBW7 activator	MITF inh	GPR151 activ	TEAD-YAP block	GPR151 conf act	GPR119 counter
Cc1cccc(N(CC(N)=O)C2SC(=O)N(Cc3cccc(C(=O)O)c3)C2=O)c1 (configuration not stated)	1	13	11*	-3	0	-7
O=C(O)CCCCCN1C(=O)C(O)=C(C(=O)/C=C/c2ccccc2)C1c1ccccc1Cl (configuration not stated)	0	-9	5.0*	6	1	11
CN(CCN1CCOCC1)c1nc2nonc2nc1NCc1ccccc1	0	-8	0	-6	x	x
O=C(/C=C/c1ccco1)Nc1cccc(NC(=O)c2ccccc2Cl)c1	0	-9	-1	-17	x	x
CCN(CC)c1c(-c2ccccc2)c2cc(Br)ccc2[nH]c1=O	0	9	5.9*	17	0	7
COC(=O)C(Cc1ccccc1)NC(=O)C(Cc1cnc[nH]1)NC(=O)OCc1ccccc1 (configuration not stated)	0	3	5.5*	-2	1	-1
CC(=O)Nc1ccc(C(=O)NCCNC(=O)Cc2ccc(F)cc2)cc1	0	-10	5.5*	-7	1	1
Cc1cccc(N2C(=O)NC(=O)/C(=C\c3ccc(N(C)C)c([N+](=O)[O-])c3)C2=O)c1	0	0	5.6*	-11	-1	-5
CCOc1ccc(/C(O)=C2\C(=O)C(=O)N(c3nc(C)c(C(=O)OC)s3)C2c2ccc(C)cc2)cc1C (configuration not stated)	0	7	5.0*	-2	-1	0
O=C1C2CC=CCC2C(=O)N1c1ccccn1 (configuration not stated)	0	7	4	5	x	x
CCOc1cccc(NC(=O)/C(C#N)=C\c2ccc(N(C)C)o2)c1	0	15	-1	30	x	x
c1ccc(CN2CCC(N3CCN(C4CCCC4)CC3)CC2)cc1	0	31	5.1*	11	0	6
FC(F)(F)c1ccc(Cn2cnc3c(Nc4ccc(N5CCOCC5)cc4)nc(NCCN4CCOCC4)nc32)cc1	0	3	-2	8	x	x
c1coc(Cn2nnnc2CN2CCN(C3CCCC3)CC2)c1	0	-1	1	-2	x	x
O=C1NN(c2ccc(F)c(Cl)c2)C(=O)/C1=C\c1ccc(Br)cc1	1	19	-1	7	x	x
COc1ccc(OC)c(N(CC(=O)NCc2ccc(C)cc2)S(C)(=O)=O)c1	0	4	0	2	x	x
CCC(=O)Oc1ccc2c(-c3cc4ccccc4oc3=O)cc(=O)oc2c1	0	-10	5.4*	-7	0	10
c1ccc2c(c1)sc1nnc(SCc3cn4cccnc4n3)n12	0	5	5.0*	-9	-1	-12
CCOc1cc(S(=O)(=O)NC2CC(C)(C)NC(C)(C)C2)c(C)cc1C	0	8	-1	-3	x	x
O=C(/C=C/c1cccs1)NC(=S)Nc1cc([N+](=O)[O-])ccc1O	0	34	5.4*	-12	0	-7
CSCC(=O)NNC(=O)CN(C)S(=O)(=O)c1ccc(C)cc1	0	-7	0	6	x	x
c1ccc(CCN2CCN(c3ccccc3)CC2)cc1	0	21	6.9*	-4	1	4
Cc1nccn1CCNC(=O)c1ccc(F)c(F)c1	0	-5	9.9*	8	0	-9
C=CCOC(=O)C1=C(C)NC(SCC(N)=O)=C(C#N)C1c1ccc(Cl)cc1 (configuration not stated)	0	5	1	-1	x	x
O=C(Nc1nc2ccccc2[nH]1)c1ccc(Br)cc1	0	21	8.0*	25	-4	-18
O=C(CN(C(=O)CCC(=O)Nc1nccs1)c1cccc(F)c1)NCC1CCCO1 (configuration not stated)	1	11	9.2*	-5	1	0
COc1ccc(C)cc1NC(=S)N1CCN(c2ccccn2)CC1	0	0	5.1*	-6	0	-5
COc1ccc(-c2noc(CCC(=O)Nc3cccc(Cl)c3)n2)cc1	0	-5	9.5*	0	0	5
O=C(Nc1cccc(F)c1)c1cccn(OCc2ccccc2F)c1=O	0	8	-1	-31	x	x
CC(=O)c1ccc(OC(=O)c2cccc(Br)c2)cc1	0	23	17*	-19	2	4
